The panel holds about 83,000 compounds, 20% with a hit somewhere; the sample as a whole holds those more often.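 How to read the values: 0–100, growth inhibition (40 = 60% inhibited); 0, no net growth; -100 to 0, cell death (-40 = 40% of starting cells died; -100 = all dead).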 A number with no mark means an inactive call. Activity calls are given as the source filed them. The calls were made as follows: active = growth percent below 10; inactive = the rest.

The record followed here is PubChem BioAssay (NCI).

Test systems include NCI-H23 lung; NCI-H226 lung; NCI-H322M lung; HOP-62 NSCLC; NCI-H460 lung; HOP-92 NSCLC; NCI-H522 lung; A549/ATCC NSCLC; 786-0 renal; COLO 205 colon.
Common to all, as to test: NCI-60 one-dose screen, 48 h (100 = growth as untreated, 0 = no growth, -100 = all killed)
Conditions in all cases: 10 µM unless noted

With `COc1ccc2nc3cc(Cl)ccc3c(N3CCN(c4ccnc(N5CCOCC5)n4)CC3)c2c1`, the growth in the assay with NCI-H23 lung is 46.1%; in the assay with NCI-H226 lung it was 89.2%; in the assay with NCI-H322M lung, 94.4%; in the assay with HOP-62 NSCLC it was 71.5%; with NCI-H460 lung, 76.5%; in the assay on HOP-92 NSCLC, 56.3%. Besides, the growth is -51.4% (active) in the assay on NCI-H522 lung, 95.2% with A549/ATCC NSCLC, 92.8% with 786-0 renal and 31.1% with COLO 205 colon.
In the case of `CCCCCC(=O)Oc1ccc(/C(=C(\C)c2ccccc2)c2ccc(OCCN(CC)CC)cc2)cc1`, the growth was 79.8% with NCI-H23 lung; 93.3% with NCI-H226 lung; 81% with NCI-H322M lung; 91.7% in the assay with HOP-62 NSCLC; 52.3% with NCI-H460 lung; 52.8% in the assay with HOP-92 NSCLC. The growth in the assay on NCI-H522 lung is 62.4%; with A549/ATCC NSCLC, 67.7%; with 786-0 renal, 57.4%; with COLO 205 colon, 15%.
Turning to `COc1ccc(-c2cc(NC(=O)Nc3ccc(O)cc3)no2)cc1`, the growth is 89.5% in the assay with NCI-H23 lung; 84.2% in the assay with NCI-H226 lung; 66.8% in the assay with NCI-H322M lung; 88.5% in the assay on HOP-62 NSCLC; 86.2% with NCI-H460 lung; 94% in the assay with HOP-92 NSCLC. Further, the growth with NCI-H522 lung is 44.8%; in the assay on A549/ATCC NSCLC it was 67.6%; with 786-0 renal, 77.3%; in the assay with COLO 205 colon it was 105%.
As to `COc1ccccc1/C=C(/C(=O)c1ccccc1)c1ccccc1`, the growth was 95.4% in the assay on NCI-H23 lung; 107% in the assay on NCI-H226 lung; 115% with NCI-H322M lung; 114% in the assay with HOP-62 NSCLC; 93.6% with NCI-H460 lung; 75.7% with HOP-92 NSCLC. In addition, the growth with NCI-H522 lung was 106%; with A549/ATCC NSCLC, 97.4%; with 786-0 renal, 103%; in the assay with COLO 205 colon, 122%.
As for `CC#Cc1nc2ccccc2c(=O)[nH]1`, the growth with NCI-H23 lung was 80.6%; with NCI-H226 lung it was 64.5%; in the assay with NCI-H322M lung, 104%; in the assay on HOP-62 NSCLC it was 58.3%; in the assay on NCI-H460 lung it was 73%; in the assay on HOP-92 NSCLC, 92.7%. Further, the growth is 52.6% in the assay on NCI-H522 lung, 72.2% in the assay on A549/ATCC NSCLC, 42% in the assay on 786-0 renal and 78.7% in the assay with COLO 205 colon.
Regarding `CCOc1ccc(Nc2nc(-c3c(C)nc4ncccn34)cs2)cc1`, the growth with NCI-H23 lung was 24.2%; in the assay with NCI-H226 lung, 52.1%; with NCI-H322M lung, 52.2%; in the assay with HOP-62 NSCLC it was 17.9%; with NCI-H460 lung it was 5.6% (active); with HOP-92 NSCLC, 18.2%. The growth with NCI-H522 lung is -6.3% (active); in the assay on A549/ATCC NSCLC, 22.4%; in the assay with 786-0 renal, 9.74% (active); in the assay with COLO 205 colon, -60.8% (active).
Regarding `O=C1c2cc3c(cc2-c2c1c1cc(F)c(F)cc1c(=O)n2C[C@H](O)CO)OCO3`, the growth is -30.4% (active) with NCI-H23 lung; -74.1% (active) in the assay with NCI-H226 lung; -3.54% (active) with NCI-H322M lung; -35.2% (active) in the assay on HOP-62 NSCLC; 1.39% (active) in the assay on NCI-H460 lung; 9.43% (active) in the assay on HOP-92 NSCLC. In addition, the growth is -3.34% (active) in the assay on NCI-H522 lung, -57.8% (active) in the assay on A549/ATCC NSCLC, -20.8% (active) with 786-0 renal and -17.9% (active) with COLO 205 colon.
On to `O=C(Cc1ccccc1)c1ccc(Cl)cc1`, for which the growth is 95.4% in the assay with NCI-H23 lung; 99% in the assay with NCI-H226 lung; 108% with NCI-H322M lung; 100% with HOP-62 NSCLC; 109% with NCI-H460 lung; 104% in the assay on HOP-92 NSCLC. For the same compound, the growth in the assay on NCI-H522 lung was 93.8%; in the assay on A549/ATCC NSCLC, 69.3%; in the assay on 786-0 renal, 94.5%; with COLO 205 colon, 125%.
For `Nc1nc2c(c3ncccc13)C(c1ccc(Cl)c(Cl)c1)Cc1ncccc1-2` (stereo not given), the growth is 32.7% in the assay with NCI-H23 lung; 70.8% in the assay with NCI-H226 lung; 40.9% in the assay with NCI-H322M lung; 28% with HOP-62 NSCLC; 12.5% with NCI-H460 lung; 59% in the assay on HOP-92 NSCLC. Besides, the growth with NCI-H522 lung was -6.27% (active); in the assay on A549/ATCC NSCLC, 22.7%; in the assay on 786-0 renal, 29.9%; with COLO 205 colon, 1.52% (active).
For the compound `COc1nc2c(cc1S(=O)(=O)c1ccccc1)CCc1c-2cnn1Cc1ccccc1`, the growth is 54.1% with NCI-H23 lung; 65.9% in the assay with NCI-H226 lung; 60.1% in the assay on NCI-H322M lung; 56.2% in the assay with HOP-62 NSCLC; 54% in the assay on NCI-H460 lung; 3.62% (active) with HOP-92 NSCLC. For the same compound, the growth in the assay with NCI-H522 lung was 43.2%; in the assay on A549/ATCC NSCLC, 57.9%; with 786-0 renal, 52.3%; in the assay on COLO 205 colon it was 60.9%.
In the case of `O=C(CN1CCOCC1)Nc1ccc(Cn2nnc3c2C(=O)c2nnn(Cc4ccc(NC(=O)CN5CCOCC5)cc4)c2C3=O)cc1`, the growth is -21.1% (active) with NCI-H23 lung; -27.4% (active) in the assay on NCI-H226 lung; -3.02% (active) in the assay on NCI-H322M lung; -38.6% (active) in the assay with HOP-62 NSCLC; 5.66% (active) with NCI-H460 lung; -36.9% (active) in the assay with HOP-92 NSCLC. The growth with NCI-H522 lung is -43% (active); in the assay on A549/ATCC NSCLC it was -11.9% (active); with 786-0 renal, 12.1%; in the assay on COLO 205 colon, -83.9% (active).
As for `CCOC(=O)N1CCN(c2nc(Nc3cc(C)[nH]n3)c3ccccc3n2)CC1`, the growth in the assay with NCI-H23 lung is 65.8%; in the assay with NCI-H226 lung, 34.8%; with NCI-H322M lung, 88.5%; with HOP-62 NSCLC, 49.6%; in the assay on NCI-H460 lung, 23.1%; with HOP-92 NSCLC it was 31.3%. The growth is 10.4% with NCI-H522 lung, 34.4% in the assay on A549/ATCC NSCLC, 44% with 786-0 renal and 14% in the assay on COLO 205 colon.
With `NS(=O)(=O)c1ccc(Nc2nc3n[nH]c(Nc4ccccc4)c3c(=O)[nH]2)cc1`, the growth in the assay with NCI-H23 lung is 94.9%; in the assay with NCI-H226 lung, 92.5%; in the assay with NCI-H322M lung, 101%; with HOP-62 NSCLC, 90.8%; with NCI-H460 lung, 103%; in the assay on HOP-92 NSCLC, 102%. Moreover, the growth with NCI-H522 lung is 90.4%; in the assay with A549/ATCC NSCLC, 103%; in the assay on 786-0 renal, 101%; with COLO 205 colon it was 96.6%.
Regarding `COc1ccc(C(=O)/C=C/c2c(Cl)c3c(c(OC)c2Cl)OCC(=O)N3)cc1`, the growth in the assay with NCI-H23 lung is 43.1%; in the assay on NCI-H226 lung, 62.9%; in the assay with NCI-H322M lung, 79.8%; in the assay with HOP-62 NSCLC it was 21%; in the assay with NCI-H460 lung, 12%; with HOP-92 NSCLC, 74.5%. Also, the growth was 12.7% in the assay on NCI-H522 lung, 61.1% in the assay on A549/ATCC NSCLC, 58.2% in the assay on 786-0 renal and 62.1% in the assay with COLO 205 colon.
